Source: PubChem BioAssay
A number with no mark means an inactive call. Inconclusive results are not listed. Calls of active or inactive are those of the source.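 The calls were made as follows, unless noted: active = viability at or below 27.92% in each of two runs, the all-compound median minus 4 SD; inconclusive = no clear call, values can overlap the other calls; inactive = the rest.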

Legend:
[1] = S. cerevisiae growth inhibition in permissive medium (OD615), pilot counter-assay for S. cerevisiae lifespan shortening project, permissive growth control (AID 705;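 active = growth inhibition above 25% in both replicates, a cutoff set 3 SD above the mean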); details: OD615, 24 h, at 10 µM, stronger effect = higher value
[2] = S. cerevisiae growth inhibition in restrictive medium, OD615, pilot screen, restrictive growth control, yeast lifespan reduction project (AID 706;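 active = growth inhibition above a set limit, 3 SD over mean compound inhibition, in both replicates, cut at about 43% in these data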;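 also: modified DeaD lifespan yeast strain shifted to restrictive glucose medium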); details: OD615, 48 h, at 10 µM, stronger effect = higher value
[3] = doxorubicin toxicity protection in MRP-1 cells – H69AR cells, CellTiter-Glo, duplicate, MRP-1 activator project, pilot screen (AID 807;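 active = viability increase at or above a cutoff of the median across tested compounds plus 3 SD, cut at about 8.5% in these data, passing the limit was not always enough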;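 also: compound pretreatment 18-22 h then 72 h combined with doxorubicin; 0% = doxorubicin alone and 100% = vehicle without doxorubicin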); details: H69AR viability with doxorubicin, CellTiter-Glo luminescence; at 10 µM; stronger effect = higher value
[4] = viability of HCT116 without oncogenic beta-catenin – human colon tumor cells, pilot screen (AID 823;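 active = cell viability at or below a set limit in both duplicate runs, the limit being the all-compound median minus 4 SD, cut at about 23% in these data, passing the limit was not always enough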;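 also: 0% = wells killed by 20 µM Hyamine and 100% = untreated DMSO cell wells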); details: HCT116 beta-catenin knockout viability, CellTiter-Glo, 60 h; at 10 µM; stronger effect = lower value
[5] = viability of PTEN-null HCT116 cells – cell-based, HCT116 clonal line, CellTiter-Glo, pilot screen (AID 824); details: HCT116 PTEN-deleted viability, 60 h, at 10 µM, stronger effect = lower value;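 also: 0% = 20 µM Hyamine control and 100% = vehicle cell control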
[6] = RAM signaling pathway blockade in yeast – S. cerevisiae, Pdr1DBD-CYC8 efflux-inhibited sensitized strain, primary screen (AID 1298;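 active = RAM network inhibition above 8.4% in each of two replicates, 3 SD over the compound average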;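 also: 0% = DMSO untreated cells without growth and 100% = 10 µM 1-NA-PP1 full growth; higher means more yeast growth rescued from 5-FOA killing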); details: S. cerevisiae cbk1-as DSE1-URA3 strain, 5-FOA growth OD615, 2 d; at 50 µM; stronger effect = higher value

| Structure (SMILES) | growth inhibition [1] [%] | growth inhibition [2] [%] | viability increase [3] [%] | viability [4] | viability [5] | RAM network inhibition [6] [%] |
| --- | --- | --- | --- | --- | --- | --- |
| CN(CC(=O)N1CCc2ccccc2C1)S(=O)(=O)c1ccc2c(c1)c(=O)n(C)c(=O)n2C | -12.3 | -9.22 | -3.24 | 98.4% | 90.2% | 5.95 |
| Cc1ccc2oc(-c3ccc(NC(=O)CC(C)C)cc3)nc2c1 | -9.28 | -6.46 | -0.39 | 102% | 92.6% | 7.81 |
| CCOC(=O)c1c(CN2CCCCC2)n(C)c2cc(Br)c(O)c(CN(C)C)c12 | -16.8 | 5.7 | -2.65 | 75.7% | 79.5% | 0.94 |
| CCn1c(=O)c2cc(C(=O)NCc3cccs3)sc2c2ccccc21 | -11.3 | -8.09 | -5.17 | 102% | 95.9% | 4.3 |
| c1ccc(-c2nc(CSc3nnnn3-c3ccccc3)cs2)cc1 | -8.04 | -0.095 | -2.18 | 99.5% | 93.4% | 7.98 |
| Cc1ccccc1-n1c(Cn2c(=O)sc3ccccc32)nnc1SC(C)C | 5.19 | 6.75 | -0.49 | 84% | 78.4% | 6.91 |
| Cc1cc(Nc2cccc(Cl)c2)n2ncnc2n1 | -2.62 | 7.42 | -2.08 | 95.9% | 98.7% | 1.67 |
| CC(=O)c1cccc(NC(=O)CCS(=O)(=O)c2cccc3nonc23)c1 | -9.88 | -7.91 | -3.46 | 93.5% | 93.2% | 3.02 |
| Clc1ccc(-c2nnc(SCc3nc(-c4ccccc4)no3)o2)cc1 | -10.1 | -9.97 | -3.34 | 99.2% | 91.7% | 4.9 |
| COc1ccc(-c2cn3c(C)c(C(=O)N4CCN(c5ccc(F)cc5)CC4)sc3n2)cc1 | -0.17 | -2.07 | 0.81 | 101% | 103% | 5.28 |
| Cc1ccc(CN2CCNC(=O)C2CC(=O)O)cc1 (stereo not given) | 2.7 | -8.03 | -1.2 | 97.3% | 92.4% | 0.83 |
| Cc1ccc(C)c2[nH]c(=O)c(CCNC(=O)c3cc4ccccc4o3)cc12 | -2.5 | -11.6 | 1.81 | 95.4% | 91.2% | 4.18 |
| O=C(Nc1nc2c(s1)CCCC2)c1cccnc1 | -5.66 | -5.07 | 0.28 | 100% | 92.2% | 1.3 |
| C#CCSc1nnc(-c2c[nH]c3ccccc23)n1C | 0.22 | 8.42 | -2.77 | 98.3% | 93.5% | -0.92 |
| CCOC(=O)CNc1nc(C(C)(C)C)nc2c1nnn2Cc1ccccc1Cl | 1.73 | -3.68 | -1.19 | 78% | 76.2% | 9.74 |
| CS(=O)(=O)c1ccc2nc(NC(=O)Cc3ccccc3)sc2c1 | -10.9 | -4.83 | -4.98 | 91.5% | 96.3% | 3.94 |
| CCOc1ccc(N(CC(=O)NC(C)CC)S(=O)(=O)c2c(C)noc2C)cc1 (stereo not given) | -4.58 | -11.1 | -0.76 | 99.3% | 93.1% | 2.66 |
| Cc1ccc(NC(=O)CSc2nnc(Cn3c(=O)sc4ccccc43)n2C)cc1 | -5.8 | -12.1 | -1.58 | 93.6% | 96.4% | 8.73 |

| Structure (SMILES) | growth inhibition [1] [%] | growth inhibition [2] [%] | viability increase [3] [%] | viability [4] | viability [5] | RAM network inhibition [6] [%] |
| --- | --- | --- | --- | --- | --- | --- |
| CC(C)OCCCNS(=O)(=O)c1ccc2c(c1)oc(=O)n2C | -13.3 | -6.73 | -1.3 | 101% | 97% | 0.04 |
| CCCOCCOC(=O)c1[nH]c2c(c1C)C(=O)CC(c1cc(OC)ccc1OC)C2 (stereo not given) | -12.2 | -4.79 | -4.21 | 17.3% (active) | 20.6% (active) | 8.16 |
| C=CCOC(=O)c1sc(NC(=O)c2ccco2)nc1C | -13.2 | -5.04 | -1.25 | 94% | 84.6% | 1.63 |
| CCC(C(=O)N1CCN(c2cccc(Cl)c2)CC1)c1ccccc1 (stereo not given) | 1.93 | -5.71 | -4.98 | 57.7% | 63% | 8.74 |
| Cn1c(Cn2c(=O)sc3ccccc32)nnc1SCc1ccccc1 | -3.71 | -6.89 | 0.76 | 72.9% | 71.2% | 4.4 |
| CCOC(=O)c1c(NC(=O)c2cccs2)sc2c1CCC2 | -13.6 | -20.4 | -0.45 | 91.7% | 90.4% | 4.33 |
| COc1ccc(N2CCN(C(=O)c3cc4c(-c5ccc(Cl)cc5)nn(C)c4s3)CC2)cc1 | 2.67 | -4.22 | -3.45 | 78.6% | 71.4% | 3.98 |
| COc1ccc(-n2c(SCC(=O)Nc3nccs3)nc3c(c2=O)SCC3)cc1 | -1.01 | -11.5 | -3.87 | 93.2% | 84.6% | 5.95 |
| Cc1ccc2oc(=O)c3cnn(CC(=O)NCCc4ccsc4)c3c2c1 | 3.75 | -1.42 | -2.89 | 90.7% | 85.7% | 3.42 |
| CCCCCOC(=O)CSc1nc2c(c(=O)[nH]c(=O)n2C)n1Cc1ccc(Cl)cc1 | 11.9 | 23.6 | -3.26 | 93.2% | 84.7% | 2.16 |
| COC(=O)c1nnc(-c2ccccc2)c(-c2ccccc2)n1 | -20.7 | -24.7 | -1.82 | 104% | 99.5% | 9.17 |
| CCOC(=O)N1CCC(N2C(=O)c3ccc(C(=O)Nc4ccc(F)cc4F)cc3C2=O)CC1 | -2.61 | -7.76 | -6.61 | 91.1% | 94.4% | 4.78 |
| FC(F)(F)c1nc(N2CCN(c3ccccc3)CC2)nc2c1CCCCC2 | -16.6 | -18.3 | -0.3 | 72.5% | 73.4% | 9.39 |
| CCn1c(=O)c2cc(C(=O)Nc3cc(C)on3)sc2c2ccccc21 | -16.6 | -25.2 | -6.36 | 92.1% | 71.5% | 4.19 |
| O=C(CCc1nc2ccccc2[nH]1)Nc1ccc2c(c1)OCCO2 | -17.1 | -18.4 | -2.36 | 94.2% | 94.8% | 0.89 |
| Cn1c(=O)[nH]c(=O)c2c1nc(Sc1ccccc1)n2CCc1ccccc1 | -4.23 | -5.96 | -5.18 | 91.6% | 69.2% | 7.53 |
| COc1ccc(-n2c(SCC(=O)N3CCCC3)nc3c([nH]c4ccccc43)c2=O)cc1 | -20.2 | -19.5 | -3.04 | 105% | 93.7% | 1.9 |
